Ecoli rRNA inh: selective bacterial rRNA inhibition in E. coli; E. coli WT GFP vs humanized-ribosome RFP mutants, fluorescence, 24 h; active compounds read low; DMSO median 0, no signal -100; GFP signal change (wild-type ribosome), % (concentration not given with the values); actives 1.6% (n = 350,000);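 active = significant combined selectivity score with lowered wild-type GFP, culture density cut under 30%, mutant RFP and density less affected; inactive = any of these conditions unmet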
AF4-AF9 inh: blocks AF4 peptide binding to human AF9; P42568; AlphaScreen, biotin-AF4 peptide binding to FLAG-AF9; inhibition, % at 10 µM; actives 0.47% (n = 350,000);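 active = every replicate reaching a set inhibition limit, whatever the replicate mean, cut at about 25% in these data; inconclusive = mean inhibition reaches that limit but some replicates miss it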
Target sequence (P42568 whole entry, looked up): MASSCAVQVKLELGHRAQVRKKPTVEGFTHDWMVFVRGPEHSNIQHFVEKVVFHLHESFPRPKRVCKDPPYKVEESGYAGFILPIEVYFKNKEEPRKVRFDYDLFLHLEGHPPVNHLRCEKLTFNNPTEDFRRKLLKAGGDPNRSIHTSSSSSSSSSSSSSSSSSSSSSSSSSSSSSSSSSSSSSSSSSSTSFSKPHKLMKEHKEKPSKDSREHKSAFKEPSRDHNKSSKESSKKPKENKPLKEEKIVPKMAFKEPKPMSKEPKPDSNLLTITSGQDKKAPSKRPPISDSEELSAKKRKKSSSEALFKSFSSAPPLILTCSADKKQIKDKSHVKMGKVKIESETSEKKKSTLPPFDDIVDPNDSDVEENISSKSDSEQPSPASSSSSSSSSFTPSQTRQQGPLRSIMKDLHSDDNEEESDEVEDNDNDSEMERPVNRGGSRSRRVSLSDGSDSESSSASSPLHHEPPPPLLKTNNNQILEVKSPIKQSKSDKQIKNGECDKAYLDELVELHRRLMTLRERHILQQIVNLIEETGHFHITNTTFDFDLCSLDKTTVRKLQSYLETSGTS
MITF TRPM1 HTS: MITF TRPM1 promoter activation in melanoma cells. SK-MEL-5 TRPM1-promoter luciferase, 24 h; % of positive control, neutral wells = 0. activation, % at 12.5 µM. actives 0.75% (n = 300,000);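 active = mean activation of at least 80% with every replicate also reaching 80%; inconclusive = mean reaches 80% but some replicate falls short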
esBAF inh: blocks esBAF chromatin remodeling in mouse ES cells. Bmi1-luciferase knock-in reporter, 24 h; 100% = twice the neutral-well signal. reporter increase, % at 12.5 µM. actives 2% (n = 350,000). AID 602393; in the data active = activation above about 40%; inconclusive = no clear call, values can overlap the other calls;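 also: a rise in the Bmi1 reporter signal indicates esBAF inhibition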
Wnt bcat act: activators of Wnt/beta-catenin signaling | Wnt/beta-catenin reporter cell assay, activator, plate reader | activation, % at 9.35 µM | actives 1.2% (n = 300,000) | AID 743398; in the data active = activation above about 30%, passing the limit was not always enough; inconclusive = no clear call, values can overlap the other calls
AID977621: growth inhibition of wild-type GFP E. coli, dose response, H69 mutant RFP, cherry-pick; activity change, negative = inhibition at 50 µM; 1,900 tested, under 10 active; E. coli wild-type GFP strain growth, fluorescence, 24 h; shares compounds with Ecoli rRNA inh;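 active = Wild-type ribosome reporter drop at least double the humanized mutant ribosome reporter drop, growth loss under a set limit; inconclusive = no clear call, values can overlap the other calls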;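 also: wild-type GFP and H69 mutant RFP strains grown together 50/50 in each well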
AID977628: E. coli growth inhibition, wild-type GFP versus h24 humanized RFP strain, dose response, h24 mutant RFP vs wild-type GFP, cherry-pick | 1,900 tested, under 10 active | shares compounds with Ecoli rRNA inh | E. coli WT GFP strain growth, fluorescence, 24 h | activity change, negative = inhibition at 50 µM;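 active = compound lowering the normal-ribosome reporter at least twice as much as the humanized-ribosome reporter, growth loss under a set limit; inconclusive = no clear call, values can overlap the other calls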;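 also: wild-type GFP and h24 humanized RFP strains co-cultured 1 to 1 per well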
A number is an active result; i = inactive; ? = inconclusive; nt = no result shown. This is a sample that favours compounds with a hit; in the whole collection about 3.7% have one here.

SMILES	Ecoli rRNA inh	AF4-AF9 inh	MITF TRPM1 HTS	esBAF inh	Wnt bcat act	AID977621	AID977628
COc1ccc(C(=O)N/N=C/c2ccc(OC)c(COc3ccccc3)c2)cc1	i	i	i	i	i	nt	nt
COc1ccc(C(NC(=O)CC(C)C)c2c(O)ccc3ccccc23)cc1 (stereo not given)	i	i	i	i	i	nt	nt
Cc1cc(NC(=O)c2cccc(Oc3ccccc3)c2)n[nH]1	-22	i	i	nt	i	nt	?
CCCCc1cc2c(cc1NC(=O)CN1CCCCC1)OCCO2	-18	i	i	i	i	nt	i
CC(C)NC(=O)N(C)C[C@@H]1Oc2ccc(NC(=O)Nc3cccc4ccccc34)cc2CC(=O)N([C@@H](C)CO)C[C@H]1C	i	i	nt	i	nt	nt	nt
Cc1ccc2sc(N(CCCN(C)C)C(=O)c3ccc(S(=O)(=O)N4CCc5ccccc5C4)cc3)nc2c1C	-29	i	i	nt	i	i	i
O=C(NCCCc1ccccc1)c1cccc(NC(=O)c2ccccc2)c1	i	i	i	i	i	nt	nt
CCCNC(=O)Nc1ccc2c(c1)C(=O)N(C)C[C@@H](OC)[C@@H](C)CN(Cc1ccc(-c3ccccn3)cc1)[C@@H](C)CO2	i	i	nt	i	nt	nt	nt
O=C(Cc1coc2ccc3ccccc3c12)NCc1ccccc1	-26	i	i	i	i	i	nt
COc1ccc(S(=O)(=O)Nc2ccc3c(c2)C(=O)N([C@H](C)CO)C[C@H](C)[C@H](CN(C)C(=O)Nc2ccc(F)cc2)OCCCC[C@H](C)O3)cc1	i	i	nt	i	nt	nt	nt
CCCn1c(C(C)Nc2nc(-c3ccc(C)cc3)cs2)nc2ccccc21 (stereo not given)	-16	i	i	i	i	i	i
O=C(C[C@@H]1CC[C@@H]2[C@H](COC[C@H](O)CN2C(=O)Nc2ccc(Cl)cc2)O1)N1CCCCC1	-22	i	nt	i	nt	nt	?
O=C(COC(=O)CCSc1ccc(F)cc1)NCc1ccc(F)cc1	-17	i	i	i	i	nt	?
COc1ccc(Cc2c(-c3cccc(Cl)c3)nc3ccc(Cl)cn23)c(C)c1	-19	i	nt	i	i	?	i
COc1ccc(C(=O)c2c(C)oc3ccc(O)cc23)cc1	-22	i	i	i	i	i	nt
CCc1nnc(NC(=S)Nc2ccccc2)s1	i	i	i	nt	i	nt	nt
Cc1cccc(OCc2nc(C#N)c(N3CCCC3)o2)c1	-25	nt	i	nt	i	i	i
Cc1ccc(S(=O)(=O)N(C)C)cc1NC(=O)Nc1ccccc1F	i	i	nt	i	i	nt	nt
O=C(Nc1ccc([N+](=O)[O-])cn1)c1cccnc1	i	i	nt	i	i	nt	nt
O=C(CSc1nc2ccccc2[nH]1)Nc1ccccc1F	-26	i	i	i	i	nt	?
O=C1NCC(=O)N2[C@@H]1C[C@@H](C(=O)NCc1ccc(F)cc1)[C@H]2c1cccc(OCCO)c1	nt	i	nt	nt	nt	nt	nt
O=C(COC(=O)C1CC2C=CC1C2)NCCc1ccccc1 (stereo not given)	-21	i	i	i	i	i	i
CC(C)n1nnnc1C1c2ccccc2C(=O)N1Cc1cccnc1 (stereo not given)	i	i	nt	nt	i	nt	nt
C[C@@H]1CN([C@@H](C)CO)C(=O)CCCn2cc(nn2)CO[C@@H]1CN(C)Cc1cccc2c1OCCCO2	i	i	nt	i	nt	nt	nt
O=S1(=O)N[C@H](Cc2ccccc2)COc2cccc(N3CCC[C@H]3CO)c21	-22	i	nt	nt	i	i	nt
SMILES	Ecoli rRNA inh	AF4-AF9 inh	MITF TRPM1 HTS	esBAF inh	Wnt bcat act	AID977621	AID977628
O=[N+]([O-])c1ccc(Cl)cc1NCc1cccnc1	-21	i	nt	nt	i	i	?
COc1ccc2c(c1)c1ncn(Cc3ccco3)c(=O)c1n2C	nt	nt	nt	i	nt	nt	nt
COC(=O)CC1C(=O)NCCN1C(=O)CSc1nc2cc(Cl)ccc2o1 (stereo not given)	i	i	i	i	i	nt	nt
CCOc1ccc(C(=O)Nc2cccc(C)n2)cc1	nt	nt	nt	i	i	nt	nt
Cc1cc(C)c(NC(=O)C(C)c2cccc(C(=O)c3ccccc3)c2)c(C)c1 (stereo not given)	-17	i	i	i	i	i	nt
O=C(COc1cccc2c1CCN(Cc1ccc(Br)cc1)C2=O)N1CCOCC1	-28	i	i	nt	i	i	i
O=C(Cn1nnc2ccccc21)c1ccc(Br)cc1	i	i	i	i	i	nt	nt
O=C1C(C=NC2CC2)=C(O)c2ccccc21	nt	nt	i	i	nt	nt	nt
COc1ccc(C(=O)CSc2nc3ccccc3n2CC(=O)c2ccccc2)cc1	-28	i	i	i	i	i	i
Cc1cnc(C(=O)Nc2ccc(C(=O)N3CCCCC3)cc2)cn1	nt	nt	i	i	i	nt	nt
CN(C(=O)CN1C(=O)NC2(CCc3ccccc32)C1=O)C1CCCCC1 (stereo not given)	-13	i	nt	i	i	?	i
CCC1CCCCN1C(=O)COC(=O)c1n[nH]c2ccccc12 (stereo not given)	nt	nt	i	i	i	nt	nt
CC(=O)CSc1ccc(-c2nc3ccccc3[nH]2)cn1	-24	i	i	i	i	i	i
C=CCNC(=O)C1CCN(c2cc(C)nc(-c3ccccc3)n2)CC1	i	i	i	i	i	nt	nt
O=S(=O)(c1ccccc1)N1CC[C@@H]2[C@H](CO)Nc3ccc(Br)cc3[C@@H]21	-42	i	nt	i	nt	i	nt
CO[C@H]1CN(C)C(=O)c2cc(NC(=O)C3CCCCC3)ccc2OC[C@H](C)N(C)C[C@H]1C	i	i	nt	i	nt	nt	nt
Cc1cccc(N(C(=O)c2csnn2)C(C(=O)NCc2ccccc2)c2cccs2)c1 (stereo not given)	i	i	i	i	i	nt	nt
O=C(CN1CCCC(O)C1)N1c2ccccc2Sc2ccc(C(F)(F)F)cc21 (stereo not given)	nt	nt	i	i	nt	nt	nt
COc1ccc2nc(SCC(=O)Nc3ccccc3)[nH]c2c1	-20	i	i	nt	i	i	nt
Cc1cc(=O)c2c(o1)C(=O)c1occc1C2=O	i	i	i	nt	i	nt	nt
N#Cc1ccc(C(=O)Nc2ccn(-c3ccccc3)n2)cc1	-14	i	i	nt	i	i	nt
C[C@H](CO)N1C[C@H](C)[C@H](CN(C)C(=O)CCCN(C)C)OCCCC[C@H](C)Oc2ccc(NS(=O)(=O)c3cccs3)cc2C1=O	i	i	nt	i	nt	nt	nt
O=C(Nc1ccn(-c2ccccc2)n1)c1ccc(Cl)cc1	nt	nt	i	nt	i	nt	nt
O=C(Nc1c(C(=O)Nc2cccc(F)c2)oc2ccccc12)c1ccc2c(c1)OCO2	nt	nt	i	i	nt	nt	nt
CC1CCC(C(C)C)C(OCC(O)CN2CCCC(C)C2)C1 (stereo not given)	-22	i	i	nt	i	i	?
SMILES	Ecoli rRNA inh	AF4-AF9 inh	MITF TRPM1 HTS	esBAF inh	Wnt bcat act	AID977621	AID977628
O=C(Nc1ccccc1F)N1CCCCN2[C@H](CO)[C@@H](c3ccc(C4=CCCC4)cc3)[C@@H]2C1	i	nt	nt	i	nt	nt	nt
O=C(NCc1ccco1)c1ccccc1-c1nc(-c2ccccc2)no1	i	i	i	i	i	nt	nt
Cc1ccc(S(=O)(=O)N(CC(=O)Nc2ccccc2C(=O)O)c2cccc(Cl)c2C)cc1	i	i	i	nt	i	nt	nt
CCCC(=O)Nc1cc(-c2nc3ncccc3o2)ccc1C	nt	nt	i	i	i	nt	nt
CCOC(=O)Cc1nnc(NC(=O)CSc2nc3ccccc3[nH]2)s1	-17	i	i	nt	i	nt	i
Cc1ccc(NC(=O)c2c(C)noc2-c2snnc2C)cc1	-22	i	i	i	i	nt	?
